Among the data in published antibiotic growth screens (doi:10.1016/j.cell.2020.01.021) are relative growth values, retold here.

The full ranking holds about 2,300 compounds; the median of “relative growth” is about 1, and the lowest 2% start at about 0.046. The list is a sample of the results.

In this test the test system is E. coli BW25113. As to the kind of experiment: relative growth (fraction of control); higher = less inhibition. The note with it: 50 µM.
`CNCC(O)c1ccc(O)c(O)c1.O=C(O)C(O)C(O)C(=O)O` (stereo not drawn) showed a relative growth of 1.17.
Regarding `CCOC(=O)C(CCc1ccccc1)NC(C)C(=O)N1CCCC1C(=O)O.O=C(O)C=CC(=O)O` (stereo not drawn), the relative growth was determined as 1.07.
As for `COCCCOc1cc(CC(CC(N)C(O)CC(C(=O)NCC(C)(C)C(N)=O)C(C)C)C(C)C)ccc1OC.O=C(O)C=CC(=O)O` (stereo not drawn), the relative growth amounted to 0.978.
As to `C#CCCCCCCCCCCCC(O)CC(O)CO.C=CCCCCCCCCCCCC(O)CC(O)CO` (stereo not drawn), the relative growth is 0.979.
In turn, `COc1ccc(CN(CCN(C)C)c2ccccn2)cc1.O=C(O)C=CC(=O)O` yielded a relative growth of 1.09.
The figure for `CN1CCC(=C2c3ccccc3CCc3sccc32)CC1.O=C(O)CC(O)C(=O)O` is 1.07; for `CC(C)=CCCC(C)C1CCC2(C)C3=C(CCC12C)C1(C)CCC(O)C(C)(C)C1CC3` (stereo not drawn) it is 0.918.
The compound `CCC1OC(=O)C(C)C(OC2CC(C)(OC)C(O)C(C)O2)C(C)C(OC2OC(C)CC(N(C)C)C2O)C(C)(O)CC(C)C(=O)C(C)C(O)C1(C)O` (stereo not drawn) had a relative growth of 0.394.
On to `C[N+]1(CCCCC[N+]2(C)CCCC2)CCCC1.O=C([O-])C(O)C(O)C(=O)O.O=C([O-])C(O)C(O)C(=O)O`, for which the relative growth stood at 0.992.
On to `OCC(O)C(O)C(O)CO` (stereo not drawn), for which the relative growth was found to be 0.987.
In turn, `CN(C)CCOC(C)(c1ccccc1)c1ccccn1.O=C(O)CCC(=O)O` (stereo not drawn) showed a relative growth of 0.787.
The figure for `CN(C)CCC(c1ccccc1)c1ccccn1.O=C(O)C=CC(=O)O` (stereo not drawn) is 0.966.
In turn, `O=c1ccc2ccccc2o1` returned a relative growth of 1.09.
Take `CN(C)CCOC(c1ccc(Cl)cc1)c1ccccn1.O=C(O)C=CC(=O)O` (stereo not drawn): the relative growth worked out at 0.986.
For `NC(CO)(CO)CO.O=C(c1ccccc1)c1ccc2n1CCC2C(=O)O` (stereo not drawn), the relative growth worked out at 0.914.
Consider `CCN(CC)CCc1nc(-c2ccccc2)no1.O=C(O)CC(O)(CC(=O)O)C(=O)O`, for which the relative growth worked out at 0.968.
`CC(C)NCC(O)COc1ccc(COCCOC(C)C)cc1.O=C(O)C=CC(=O)O` (stereo not drawn) returned a relative growth of 1.04.
`CN1CCCC1CCOC(C)(c1ccccc1)c1ccc(Cl)cc1.O=C(O)C=CC(=O)O` (stereo not drawn) registered a relative growth of 1.01.
`CN1CCCC1c1cccnc1.O=C(O)C(O)C(O)C(=O)O.O=C(O)C(O)C(O)C(=O)O` (stereo not drawn) displayed a relative growth of 1.14.
In the case of `C[N+](C)(C)CCO.Cn1c(=O)c2[n-]cnc2n(C)c1=O` it was 1.06; in that of `CN(C)CCOc1ccc(C(=C(CCCl)c2ccccc2)c2ccccc2)cc1.O=C(O)CC(O)(CC(=O)O)C(=O)O`, 0.722; in that of `Cc1c(OCC(F)(F)F)ccnc1CS(=O)c1nc2ccccc2[nH]1` (stereo not drawn), 1.01.
Compound `NCC(O)c1ccc(O)c(O)c1.O=C(O)C(O)C(O)C(=O)O` (stereo not drawn) yielded a relative growth of 1.12.
`CN(C)CCC(c1ccc(Br)cc1)c1ccccn1.O=C(O)C=CC(=O)O` (stereo not drawn): the relative growth was 1.04.
`COc1ccc2c3c1OC1CC(O)C=CC31CCN(C)C2` (stereo not drawn): the relative growth worked out at 0.936.
In the case of `CN1CCCN=C1C=Cc1cccc(O)c1.O=C(O)c1cc2ccccc2c(Cc2c(O)c(C(=O)O)cc3ccccc23)c1O` it was 1.1; in that of `C=C1C2CCC3(C)C(c4ccoc4)OC(=O)CC13OC1CC(O)C(C)(C)C(CC(=O)OC)C12C` (stereo not drawn) [3alpha-HYDROXY-3-DEOXYANGOLENSIC ACID METHYL ESTER], 1.03.
In turn, `OCC(O)C(O)CO` (stereo not drawn) showed a relative growth of 0.882.
Compound `Cl.NC(=O)CCC(N)C(=O)O` (stereo not drawn) displayed a relative growth of 1.03.
As to `CCN(CCCc1ccccc1)CCCc1ccccc1.O=C(O)CC(O)(CC(=O)O)C(=O)O`, the relative growth worked out at 0.881.
In turn, `CN(C)CC(c1ccc(O)cc1)C1(O)CCCCC1.O=C(O)CCC(=O)O` (stereo not drawn) came in with a relative growth of 1.14.
Consider `CC1=C(C(=O)O)N2C(=O)C(NC(=O)C(N)c3ccccc3)C2SC1` (stereo not drawn), for which the relative growth came to 1.03.
With `O=C(O)C=CC(=O)O.OCCOCCN1CCN(C2=Nc3ccccc3Sc3ccccc32)CC1`, the relative growth was determined as 0.3.
In turn, `CC1CC2C3CCC4=CC(=O)C=CC4(C)C3(F)C(O)CC2(C)C1(O)C(=O)CO` (stereo not drawn) showed a relative growth of 0.933.
The compound `C1CCC(C(CC2CCCCN2)C2CCCCC2)CC1.O=C(O)C=CC(=O)O` (stereo not drawn) yielded a relative growth of 0.52.
`CCN1CCCC1CNC(=O)c1cc(S(N)(=O)=O)ccc1OC` (stereo not drawn): the relative growth was found to be 1.04.
As for `CC12CCC(CC1)C(C)(C)O2`, the relative growth amounted to 1.06.
The figure for `Cc1ccccc1C(OCCN(C)C)c1ccccc1.O=C(O)CC(O)(CC(=O)O)C(=O)O` (stereo not drawn) is 1.01; for `COCCCCC(=NOCCN)c1ccc(C(F)(F)F)cc1.O=C(O)C=CC(=O)O` it is 0.949.
`Nc1nc(N)nc(-c2cc(Cl)ccc2Cl)n1.O=C(O)C=CC(=O)O` displayed a relative growth of 1.04.
`CC(N)C(O)c1cccc(O)c1.O=C(O)C(O)C(O)C(=O)O` (stereo not drawn): the relative growth was 0.957.
As to `Cc1ccc(S(=O)(=O)O)cc1.NC1CCN(c2nc3c(cc2F)c(=O)c(C(=O)O)cn3-c2ccc(F)cc2F)C1.O` (stereo not drawn), the relative growth was 0.0925.
For `C=CC1=C(C)c2cc3[nH]c(cc4nc(cc5[nH]c(cc1n2)c(C)c5CCC(=O)O)C(CCC(=O)O)=C4C)c(C)c3C=C`, the relative growth turned out to be 2.63.
The figure for `CNC(C)C1CCC(N)C(OC2C(N)CC(N)C(OC3OCC(C)(O)C(NC)C3O)C2O)O1.O=S(=O)(O)O` (stereo not drawn) is 0.786.
The figure for `Cc1cc(C=Cc2ccc3cc(N(C)C)ccc3[n+]2C)c(C)n1-c1ccccc1.O=C([O-])c1cc2ccccc2c(Cc2c(O)c(C(=O)O)cc3ccccc23)c1O` is 0.996.
In the case of `CC(C)Cc1ccc(C(C)C(=O)O)cc1` (stereo not drawn), the relative growth is 0.933.
On to `CCN(CC)C(=O)N1CCN(C)CC1.O=C(O)CC(O)(CC(=O)O)C(=O)O`, for which the relative growth came to 1.1.
In turn, `O=C(O)c1cc2ccccc2c(Cc2c(O)c(C(=O)O)cc3ccccc23)c1O.OCCOCCN1CCN(C(c2ccccc2)c2ccc(Cl)cc2)CC1` returned a relative growth of 1.17.
In the case of `CC(CN(C)C)CN1c2ccccc2CCc2ccccc21.O=C(O)C=CC(=O)O` (stereo not drawn) it was 1.01; in that of `CCCCCCCCCCCCCCCC(=O)NCCO`, 1.06.
Compound `COC1C(C(=O)O)OC(C)C(O)C1O.COC1OC(C(=O)O)C(O)C(O)C1O` (stereo not drawn) [ALGINIC ACID [Mol Wt ~200,000; monomers shown]] showed a relative growth of 0.862.
The compound `CN1CCC(=C2c3ccccc3CC(=O)c3sccc32)CC1.O=C(O)C=CC(=O)O` had a relative growth of 1.03.
With `C=CC1CN2CCC1CC2C(O)c1ccnc2ccc(OC)cc12.O=C(O)C(O)C(O)C(O)C(O)CO` (stereo not drawn), the relative growth was 0.949.
Compound `CC(=O)c1ccc2c(c1)N(CCCN(C)C)c1ccccc1S2.O=C(O)C=CC(=O)O` returned a relative growth of 0.983.
Regarding `CC1OC(OC2C(O)CC(OC3C(O)CC(OC4CCC5(C)C(CCC6C5CC(O)C5(C)C(C7=CC(=O)OC7)CCC65O)C4)OC3C)OC2C)CC(O)C1O` (stereo not drawn), the relative growth amounted to 1.13.
Compound `Cl.Cl.O=C(O)COCCN1CCN(C(c2ccccc2)c2ccc(Cl)cc2)CC1` (stereo not drawn) had a relative growth of 0.982.
`C[N+](C)(C)CC(O)CC(=O)[O-]` (stereo not drawn): the relative growth came out at 0.989.
Take `CCOC(=O)C1=C(COCCN)NC(C)=C(C(=O)OC)C1c1ccccc1Cl.O=S(=O)(O)c1ccccc1` (stereo not drawn): the relative growth worked out at 0.929.
Regarding `COCCc1ccc(OCC(O)CNC(C)C)cc1.O=C(O)C(O)C(O)C(=O)O` (stereo not drawn), the relative growth stood at 1.17.
As for `COC1C(O)C(O)C(O)C(O)C1O` (stereo not drawn), the relative growth was found to be 0.97.
Regarding `COc1cccc2c1C(=O)c1c(O)c3c(c(O)c1C2=O)CC(O)(C(=O)CO)CC3OC1CC(N)C(O)C(C)O1` (stereo not drawn), the relative growth worked out at 1.02.
`Cn1c(=O)c2[nH]cnc2n(C)c1=O` showed a relative growth of 1.07.
As for `CN1CCC(=C2c3ccccc3Sc3ccccc32)CC1.O=C(O)C=CC(=O)O`, the relative growth was determined as 0.967.
Consider `CC[N+](CC)(CC(=O)Nc1c(C)cccc1C)Cc1ccccc1.O=C([O-])c1ccccc1`, for which the relative growth stood at 1.01.
Consider `O=c1[nH]cc(F)c(=O)[nH]1`, for which the relative growth was 0.475.
The figure for `COc1ccc(CC2c3cc(OC)c(OC)cc3CC[N+]2(C)CCC(=O)OCCCCCOC(=O)CC[N+]2(C)CCc3cc(OC)c(OC)cc3C2Cc2ccc(OC)c(OC)c2)cc1OC.O=S(=O)([O-])c1ccccc1.O=S(=O)([O-])c1ccccc1` (stereo not drawn) is 0.995; for `CCN(CC)CCOc1ccc(C(=C(Cl)c2ccccc2)c2ccccc2)cc1.O=C(O)CC(O)(CC(=O)O)C(=O)O` it is 0.86.
`CCOC(=O)Nc1ccc(NCc2ccc(F)cc2)nc1N.O=C(O)C=CC(=O)O` had a relative growth of 0.989.
`Cc1cc2nc3c(=O)[nH]c(=O)nc-3n(CC(O)C(O)C(O)COP(=O)([O-])O)c2cc1C.[Na+]` (stereo not drawn) returned a relative growth of 0.981.
Take `CCC(C)C1OC2(CCC1C)CC1CC(CC=C(C)C(OC3CC(OC)C(OC4CC(OC)C(O)C(C)O4)C(C)O3)C(C)C=CC=C3COC4C(O)C(C)=CC(C(=O)O1)C34O)O2` (stereo not drawn): the relative growth was determined as 0.874.
In turn, `CN(C)CCOC(c1ccccc1)c1ccccc1.Cn1c(=O)c2[nH]c(Cl)nc2n(C)c1=O` returned a relative growth of 0.0491.
The compound `Cn1c(=O)cc(N2CCCC(N)C2)n(Cc2ccccc2C#N)c1=O.O=C(O)c1ccccc1` (stereo not drawn) returned a relative growth of 1.05.
Compound `O.OCC(O)C(O)C(OC1OC(CO)C(O)C(O)C1O)C(O)CO` (stereo not drawn) displayed a relative growth of 0.993.
Turning to `CC12CCC3c4ccc(O)cc4CCC3C1CC(O)C2O` (stereo not drawn), the relative growth turned out to be 1.07.
`CC(CN(C)C)CN1c2ccccc2Sc2ccccc21.O=C(O)C(O)C(O)C(=O)O` (stereo not drawn) returned a relative growth of 0.971.
As for `CC(=O)NCC(=O)O.CC(=O)NCC(=O)O.N=C(N)c1ccc(N=NNc2ccc(C(=N)N)cc2)cc1`, the relative growth was 1.01.
For `CCOCC(O)COc1ccc(NC(=O)CC[S+](C)C)cc1.Cc1ccc(S(=O)(=O)[O-])cc1` (stereo not drawn), the relative growth was 1.09.
Take `O=C(O)CC(O)(CC(=O)O)C(=O)O`: the relative growth is 1.02.
In the case of `CN(CCOc1ccc(CC2SC(=O)NC2=O)cc1)c1ccccn1.O=C(O)C=CC(=O)O` (stereo not drawn) it was 0.921; in that of `CC(C)C(=O)Oc1ccc(CO)cc1C(CCN(C(C)C)C(C)C)c1ccccc1.O=C(O)C=CC(=O)O` (stereo not drawn), 0.804; in that of `C[n+]1cc2c3c(ccc2c2ccc4cc5c(cc4c21)OCO5)OCO3.[Cl-]`, 0.639.
As to `CC(CCC(=O)O)C1CCC2C3C(O)CC4CC(O)CCC4(C)C3CCC12C` (stereo not drawn), the relative growth worked out at 0.976.
On to `CCOCCn1c(N2CCCN(C)CC2)nc2ccccc21.O=C(O)C=CC(=O)O.O=C(O)C=CC(=O)O`, for which the relative growth was determined as 1.11.
For the compound `NCC1OC(OC2C(N)CC(N)C(OC3OC(CO)C(O)C(N)C3O)C2O)C(O)C(O)C1O.O=S(=O)(O)O` (stereo not drawn), the relative growth worked out at 0.935.
`CC(C)(C)NCC(O)COc1nsnc1N1CCOCC1.O=C(O)C=CC(=O)O` (stereo not drawn): the relative growth worked out at 0.974.
As to `CCCc1nn(C)c2c(=O)[nH]c(-c3cc(S(=O)(=O)N4CCN(C)CC4)ccc3OCC)nc12.O=C(O)CC(O)(CC(=O)O)C(=O)O`, the relative growth turned out to be 0.963.
On to `C[N+](C)(CCOc1ccccc1)Cc1ccccc1.O=C([O-])c1cc2ccccc2cc1O`, for which the relative growth is 0.93.
Compound `COc1cccc2c1C(=O)c1c(O)c3c(c(O)c1C2=O)CC(O)(C(=O)CO)CC3OC1CC(N)C(O)C(C)O1.Cl` (stereo not drawn) came in with a relative growth of 1.02.
